This is an account of results in PubChem BioAssay (NCATS).

Inconclusive results are not listed. Calls of active or inactive are those of the source. Unless noted, calls come from the whole dose curve; as a rule, active = well fitted curve in the direction sought with a large enough effect; inconclusive = small, poorly fitted or top-dose-only effect, or another doubt; inactive = no such curve, though single readings can be large; an effect the other way counts as inactive or inconclusive.

A short description of test [1]: qHTS profiling for inhibitors of Plasmodium falciparum (3D7) proliferation (AID 743322; call rule not given here;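 note: infected erythrocytes exposed to compound for 72 h before lysis; 100% = DMSO vehicle wells and 0% = 0.29 µM artemisinin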). The note with it: P. falciparum 3D7 proliferation; at 28.7 µM (top of the series) unless noted. The method, boiled down:
(§1)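 Erythrocytes infected with P. falciparum (0.3% parasitemia, 2.5% hematocrit) incubated with compounds 72 h at 37 C, 5% CO2. Lysis with saponin/Triton buffer containing SYBR Green I, overnight at room temperature in the dark; DNA fluorescence (485/535 nm) normalised to 0.29 uM artemisinin and DMSO.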
Background: Quantitative high-throughput screening tests each substance at several concentrations.

The nature of test [2]: qHTS profiling for inhibitors of Plasmodium falciparum (HB3) proliferation (AID 743324).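 Note: 100% = DMSO vehicle wells and 0% = artemisinin-treated control wells.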 The note with it: Plasmodium falciparum HB3 blood-stage proliferation; at 28.7 µM (top of the series) unless noted. An outline of the steps:
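P. falciparum HB3 grown in erythrocytes (0.3% parasitemia, 2.5% hematocrit final) with compound for 72 h at 37 C, 5% CO2. Parasite DNA detected by SYBR Green after saponin/triton lysis overnight; normalized to 0.29 uM artemisinin and DMSO.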

The nature of test [3]: qHTS profiling of the MIPE4 collection as inhibitors of Plasmodium falciparum (3D7) proliferation (AID 743344; call rule not given here;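 note: scaled between DMSO vehicle wells and 0.29 µM artemisinin as full inhibition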). Conditions: P. falciparum 3D7 in erythrocytes, SYBR Green DNA fluorescence, 72 h; at 28.5 µM (top of the series) unless noted. An outline of the steps:
as §1

Test [4] is described as follows: qHTS profiling of the MIPE4 collection as inhibitors of Plasmodium falciparum (DD2) proliferation (AID 743345; call rule not given here). The note with it: P. falciparum Dd2 in erythrocytes, SYBR Green DNA, 72 h; at 28.5 µM (top of the series) unless noted. An outline of the steps: as §1
Test [5] can be described thus: qHTS profiling of the MIPE4 collection as inhibitors of Plasmodium falciparum (DD2) proliferation (Rep 2) (AID 743346; call rule not given here). The note with it: P. falciparum Dd2 in erythrocytes, SYBR Green DNA, 72 h; at 28.5 µM (top of the series) unless noted. The method, boiled down: as §1
Test [6] can be described thus: qHTS profiling of the MIPE4 collection as inhibitors of Plasmodium falciparum (HB3) proliferation (AID 743347; call rule not given here;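 note: plate controls were DMSO vehicle wells for no effect and artemisinin wells for full effect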). Conditions: P. falciparum HB3 in erythrocytes, SYBR Green DNA, 72 h; at 28.5 µM (top of the series) unless noted. The method, boiled down: as §1
Test [7] is described as follows: Cell Proliferation Assay Versus the ED40515 IL2 Dependent ATL cell lines (AID 1053195; calls by dose curve). The note with it: ED40515 IL2-dependent ATL cells. The method, boiled down: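 IL2-dependent ED40515 ATL cells grown with IL2, 1000 cells/well in phenol red-free RPMI + 5% FBS, exposed 48 hours at 37C. Viability by CellTiter-Glo luminescence after 15 min at RT; 9.2 uM bortezomib as control.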

A short description of test [8]: High-throughput drug toxicity screening in the BPDCN cell line Gen2.2 (AID 1224824; call rule not given here;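 note: cells exposed to compounds for 48 h before reading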). Conditions: Gen2.2 BPDCN cells; at 45.8 µM (top of the series) unless noted. The method, boiled down: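 Gen2.2, 500 cells/well, phenol red-free RPMI/10% FBS/Pen-Strep; 48 h cpd, 37 °C/5% CO2; CTG lum, 15 min RT. Norm: DMSO = 100%, bortezomib 9.2 uM final = 0%.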
Test [9] can be described thus: High-throughput drug toxicity screening in the BPDCN cell line Cal-1 (AID 1224825; call rule not given here). The note with it: Cal-1 BPDCN cell viability, qHTS; at 45.8 µM (top of the series) unless noted. An outline of the steps: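 500 Cal-1 cells/well, RPMI + glutamine + 10% FBS (phenol red-free); cpd added by pin tool; 48 h, 37C, 5% CO2; CTG 15 min RT, lumi read. Normalised: DMSO 100%, bortezomib 9.2 uM 0%.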

Test [10] can be described thus: qHTS assay for measurement of the activity of small molecule inhibitors on Zika virus induced Caspase-3 activity in human iPSC derived neural progenitor cells (hNPCs) (AID 1224857). Note: % of control where 0% means no effect; nearly all actives have a fitted effect of over 65% in size. An outline of the steps:
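Quantitative HTS format: human iPSC neural progenitors, 1 h compound pretreatment, ZIKV 2 FFU/cell for 6 h at 37 C. Percent inhibition derived from luminescent caspase-3/7 signal between uninfected and infected controls.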

Test [11] in a line: qHTS assay for measurement of the activity of small molecule inhibitors on Zika virus induced Caspase-3 activity in human astrocytoma cells (AID 1224859).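 Note: plate controls were ZIKV-infected untreated cells for no effect and uninfected cells for full effect.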 The method, boiled down:
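Readout is luminescence from Caspase-Glo 3/7 added after a 6 h ZIKV infection (2 FFU/cell) of compound-pretreated (1 h) SNB-19 cells; data expressed as % inhibition versus uninfected and infected wells.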

Test [12] can be described thus: qHTS Screen of the MIPE 4.0 Collection Against Ewings Sarcoma (RDES) (AID 1259252). Note: potency is the fitted concentration of half-maximal effect; nearly all actives have a fitted effect of over 35% in size. The method, boiled down: (§2)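 After a 4 h attachment period in RPMI/5% FBS, cells were pin-dosed with test compounds; DMSO served as negative and 9.2 uM bortezomib (final) as positive control. Luminescent CellTiter-Glo signal at 48 h defined viability.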
Test [13] is described as follows: qHTS Screen of the MIPE 4.0 Collection Against Ewings Sarcoma (TC71) (AID 1259253). Note: potency is the fitted concentration of half-maximal effect; nearly all actives have a fitted effect of over 40% in size. The method, boiled down: as §2
Test [14] can be described thus: qHTS Screen of the MIPE 4.0 Collection Against Ewings Sarcoma (TC32) (AID 1259256). Note: potency is the fitted concentration of half-maximal effect; nearly all actives have a fitted effect of over 45% in size. An outline of the steps: as §2
Test [15] in a line: qHTS profiling for inhibitors of Plasmodium falciparum (DD2) proliferation (AID 743323; call rule not given here). Conditions: lower = more inhibition; at 28.7 µM (top of the series) unless noted. An outline of the steps: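 1536-well qHTS; infected RBCs 0.3% parasitemia/2.5% Hct final; cpd 72 h 37 C 5% CO2; lysis buffer + SYBR Green I, o/n RT dark; FI 485/535; norm. to 0.29 uM artemisinin and DMSO, plate-stack corrected.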

A short description of test [16]: qHTS assay to identify small molecule inhibitors of chordoma cells - UCH-1 (AID 1259355). Note: % is set by controls: 0 for no effect and ±100 for the full control effect; nearly all actives have a fitted effect of over 55% in size. The method, boiled down:
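Seed 800 cells per well; incubate overnight at 37 C, 5% CO2. Add test compounds (15 concentrations), then the auranofin–topoisomerase-agent combination. Incubate 48hr, add CellTiter-Glo, wait 30min, read luminescence.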

For the molecule `CCCc1nn(C)c2c(=O)[nH]c(-c3cc(S(=O)(=O)N4CCN(C)CC4)ccc3OCC)nc12`, in [1], the remaining parasite growth % (stronger effect = lower value) stood at 98.3%. Besides, the remaining proliferation (% of control), lower = more inhibition in test [2] is 61.6%. This molecule also gave a parasite growth, % of DMSO control in test [3] of 21.3%. Moreover, the parasite growth remaining, % of DMSO control (lower = more inhibition) in test [4] is 17.2%. This molecule returned a parasite growth, % of control (lower = inhibition) in test [5] of 51.4%. Also, in test [6], the growth, % of control was 24.6%. Further, the Potency was 37.2 µM (active) in [7], 14.8 µM (active) in [12], 13.2 µM (active) in test [13] and 5.26 µM (active) in test [14]. The cell viability, % of control (lower = more cytotoxic) in [8] turned out to be 91.7%. In test [9], this molecule gave a viability (% of control) of 81.8%. The Potency result in [10] and in test [11] was “inactive” throughout.

Turning to `CCCS(=O)(=O)Nc1ccc(F)c(C(=O)c2c[nH]c3ncc(-c4ccc(Cl)cc4)cc23)c1F`, the remaining parasite growth % (stronger effect = lower value) in test [1] came out at 17.1%. For the same molecule, the activity, percent of control in test [15] came out at 22.9%. For the same molecule, in test [2], the remaining proliferation (% of control), lower = more inhibition amounted to 22.8%. In [3], this molecule registered a parasite growth, % of DMSO control of 17.9%. Moreover, the parasite growth remaining, % of DMSO control (lower = more inhibition) in test [4] is 24%. The molecule also displayed a parasite growth, % of control (lower = inhibition) in test [5] of 52.1%. In test [6], this molecule displayed a growth, % of control of 15.2%. Further, the Potency was 20.9 µM (active) in test [7], 13.2 µM (active) in [12], 14.8 µM (active) in [13] and 20.9 µM (active) in test [14]. For the same molecule, the cell viability, % of control (lower = more cytotoxic) in test [8] stood at 453%. For the same molecule, in [9], the viability (% of control) stood at 99.1%. Also, the Potency entry in test [10] and in test [11] was “inactive” in each case.

Take `Clc1ccc(Nc2nnc(Cc3ccncc3)c3ccccc23)cc1`: the remaining parasite growth % (stronger effect = lower value) in test [1] was -0.114%. Moreover, the remaining proliferation (% of control), lower = more inhibition in test [2] is 0.459%. Also, in test [3], the parasite growth, % of DMSO control came to 34.2%. Besides, the parasite growth remaining, % of DMSO control (lower = more inhibition) in test [4] was found to be 84.7%. In addition, in test [5], the parasite growth, % of control (lower = inhibition) amounted to 63.4%. For the same molecule, the Potency in test [7] is 37.2 µM (active); in [12], 2.96 µM (active); in test [13], 20.9 µM (active); in [14] it was 26.4 µM (active). Further, in test [8], the cell viability, % of control (lower = more cytotoxic) came to 117%. In test [9], this molecule displayed a viability (% of control) of 68.2%. The Potency result in test [10], in test [11] and in [16] was “inactive” each time.

For `CCOC(=O)C1=C[C@@]2(CC)CCCN3CCc4c(n1c1ccccc41)[C@H]32`, the remaining parasite growth % (stronger effect = lower value) in test [1] was 66.2% [at 18.4 µM]. Also, in [15], the activity, percent of control turned out to be 56.5% [at 18.4 µM]. In test [2], this molecule gave a remaining proliferation (% of control), lower = more inhibition of 25.8% [at 18.4 µM]. The Potency in [7] is 9.5 µM (active).
